In PubChem BioAssay (NCI) one finds growth data, which are given here for 40 compounds.

Molecules are shown by their SMILES. The panel holds about 83,000 compounds, 20% with a hit somewhere; the sample as a whole holds those more often.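 In brief: 96-well plates, 48 h treatment, single concentration, percent growth endpoint.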 Active and inactive are the calls of the source.

The subject of this experiment is SK-MEL-28 melanoma. Briefly: NCI-60 one-dose screen, 48 h (100 = growth as untreated, 0 = no growth, -100 = all killed). To be noted: 10 µM. On the procedure: Growth inhibition of the SK-MEL-28 human tumor cell line is measured as a screen for anti-cancer activity. Cells are grown in 96 well plates and exposed to the test compound for 48 hours. Compounds are tested at a single concentration, which is 10^-5 M for most compounds. The reported endpoint is percent growth (GI% or GIPRCNT), where numbers from 0 - 100% represent growth inhibition, and numbers from -100% - 0 represent cell death. For example, a value of 40 represents 60% growth inhibition. A value of 0 means no net growth occurred over the course of the experiment. A value of -40 indicates 40% of cells at the beginning of the experiment died by the end of the experiment. A value of -100 means all cells are dead at the end of the experiment.
NCI-60 Human Tumor Cell Lines Screen was performed using the standard one-dose NCI protocol, which is described in more detail at https://dtp.cancer.gov/discovery_development/nci-60/default.htm.
Compounds with GIPRCNT values below 10 were considered active. Activity score was based on GIPRCNT using the following formula: […]
Score is 0 for GIPRCNT values of 100 or above, 50 for GIPRCNT values of 0, and 100 for GIPRCNT values of -100.
Consider `CC(C)(C)c1cc(/C=C2\S/C(=N/c3ncn[nH]3)NC2=O)cc(C(C)(C)C)c1O`, for which the growth was 21.6% (inactive).

Consider `COc1cc(C2CC(c3ccccc3)=Nc3c(N)nc(N)nc3N2)ccc1Oc1nc(NCCO)nc(N2CCOCC2)n1` (stereo not given), for which the growth is 100% (inactive).

Turning to `CCOC(=O)c1ccc(NC(=O)CSC(CC(=O)c2sc(Nc3ccccn3)nc2C)c2ccccc2F)cc1` (stereo not given), the growth was 33.3% (inactive).

As to `O=C(Nc1ccc(OCC(=O)c2ccc(Cl)cc2)cc1)Nc1ccc(Cl)c(C(F)(F)F)c1`, the growth is 32.7% (inactive).

For `Cc1cc(N=C2NC(=O)/C(=C/c3cc(C(C)(C)C)c(O)c(C(C)(C)C)c3)S2)n[nH]1`, the growth is 22.9% (inactive).

On to `O=C(CN1CCN(c2ncnc3c2cnn3-c2ccccc2)CC1)Nc1ccc(Br)cc1`, for which the growth is 72% (inactive).

Regarding `COc1cc2oc(-c3cccc(C(=O)Nc4ccc(Cl)cc4)c3)cc(=O)c2c(OCCN)c1OC`, the growth is -88.1% (active).

Turning to `O=C(c1ccc(F)cc1)C(c1c[nH]c2ccccc12)c1c[nH]c2ccccc12`, the growth is 63.6% (inactive).

`COc1ccc(NCc2cn(-c3ccc(C(=O)O)cc3)nc2-c2ccc(F)cc2)cc1C(F)(F)F`: the growth was 33.3% (inactive).

Consider `O=C(Nc1ccc(OCc2ccc(F)cc2)cc1)Nc1ccc(Cl)c(C(F)(F)F)c1`, for which the growth is 31.4% (inactive).

As for `O=C1S/C(=C\c2ccc([N+](=O)[O-])cc2)C(=O)N1CCN1CCCCC1`, the growth is 109% (inactive).

Consider `COc1cccc(C(=O)CSc2nc(-c3ccc(OCc4ccccc4)c(OC)c3)c(C#N)c(=O)[nH]2)c1`, for which the growth is 96.5% (inactive).

Take `O=C1NC(=S)S/C1=C\c1cn(-c2ccccc2)nc1-c1ccc([N+](=O)[O-])cc1`: the growth is 18.3% (inactive).

Take `Cc1ccc(S(=O)(=O)N2CCN(S(=O)(=O)c3oc(-c4ccccc4)nc3C#N)CC2)cc1`: the growth was 78.2% (inactive).

With `Cc1cc(N=C2NC(=O)S/C2=C\c2ccc(F)cc2)n[nH]1`, the growth was -7.09% (active).

On to `COC(=O)CNC(=O)COc1c(OC)c(OC)cc2oc(-c3cccc(C(=O)Nc4ccc(Cl)cc4)c3)cc(=O)c12`, for which the growth is 20.5% (inactive).

For `Nc1nnc(-c2c[nH]c3ncc(Br)cc23)c(-c2c[nH]c3ccc(Br)cc23)n1`, the growth is 45.6% (inactive).

In the case of `Cc1ccc(-c2nc(C#N)c(S(=O)(=O)N3CCN(S(C)(=O)=O)CC3)o2)cc1`, the growth was 34.3% (inactive).

In the case of `COc1cc(Nc2nc(O)c(/C=C3\C=Nc4ccccc43)s2)cc(OC)c1OC`, the growth is -34.5% (active).

With `C#C[C@]1(O)CC[C@H]2[C@@H]3CC=C4c5sc(Nc6cc(C)cc(C)n6)nc5CC[C@]4(C)[C@H]3CC[C@@]21C`, the growth is -56.8% (active).

In the case of `O=C(c1ccccc1)c1ccc2nc(-c3ccccc3Br)[nH]c2c1`, the growth is -26.7% (active).

Consider `COc1ccc(C2c3sc4ccc(C)cc4c3Oc3nc(N)nc(N)c32)cc1` (stereo not given), for which the growth was 93.2% (inactive).

As to `CCOc1ccc(/C=N/NC(=O)Cn2nc(Cc3ccc(OC)cc3)c3onc(C)c3c2=O)cc1`, the growth was 11.5% (inactive).

Regarding `COc1ccc(C(=O)COc2ccc(NC(=O)Nc3ccc(Cl)c(C(F)(F)F)c3)cc2)cc1`, the growth is 40.1% (inactive).

For `Cn1cc(-c2cc3nc(-c4c[nH]c5ccccc45)cc(N)n3n2)c2cc(Cl)ccc21`, the growth is -99.4% (active).

`Fc1ccc(/C=C/c2nc3ccccc3n3c(-c4ccc(Cl)cc4)nnc23)cc1`: the growth was 89.1% (inactive).

Consider `Cc1ccc2sc3c(c2c1)Oc1nc[nH]c(=O)c1C3c1cccc(F)c1` (stereo not given), for which the growth is 110% (inactive).

As to `Cn1cc(-c2nc(N)nnc2-c2c[nH]c3ccccc23)c2cc(Br)cnc21`, the growth was 39.8% (inactive).

Consider `COc1cc(C2CC(c3ccc(Oc4ccc(Cl)cc4)cc3)=NN2c2nc(-c3ccc(Cl)cc3)c(C#N)c(N3CCOCC3)n2)cc(OC)c1OC` (stereo not given), for which the growth was 97.8% (inactive).

With `COc1ccc(C(=O)COc2ccc(NC(=O)Nc3ccccc3)cc2)cc1`, the growth was 102% (inactive).

Regarding `Cn1cc(-c2nnc(N)nc2-c2c[nH]c3ccc(F)cc23)c2cc(Br)cnc21`, the growth was 52.4% (inactive).

Consider `COc1cc2oc(-c3cccc(C(=O)Nc4ccc(Cl)cc4)c3)cc(=O)c2c(OCCNC(=O)[C@@H](N)CO)c1OC`, for which the growth was -74.9% (active).

For the compound `CC1(C)CC(=O)C2=C(C1)N(Cc1ccc(C(=O)O)cc1)C1=C(C(=O)CC(C)(C)C1)C2c1ccc(Cl)cc1`, the growth was 119% (inactive).

In the case of `CCn1c(SCC(=O)Nc2ccc(-c3nc4ccccc4[nH]3)cc2)nc2ccccc2c1=O`, the growth is -76.7% (active).

As for `COc1cc(-c2nc3ccc(C)cc3[nH]2)ccc1OCc1nnc(-c2ccccc2Br)o1`, the growth is 70.4% (inactive).

Consider `Cn1cc(-c2cc(N)n3nc(-c4cn(C)c5ccccc45)cc3n2)c2cc(F)ccc21`, for which the growth was -80.4% (active).

In the case of `O=C(CN1CCN(c2ncnc3c2cnn3-c2ccccc2)CC1)Nc1ccc(Cl)cc1`, the growth is 72.8% (inactive).

For `COc1ccc(OC)c(-n2cc(C#N)c(N)c2C(=O)c2ccc(Cl)cc2Cl)c1`, the growth is 59% (inactive).

As to `C#CCOc1cc(N(CC)CC)ccc1C(C(=O)NC(C)(C)C)N(C(=O)C1CCc2cc(F)ccc2O1)c1ccc(F)cc1F` (stereo not given), the growth is 62.8% (inactive).

Regarding `Fc1ccc(-c2csc(Nc3cccc(Nc4nc(-c5ccc(F)cc5)cs4)c3)n2)cc1`, the growth is 76.4% (inactive).
